Data on 13 compounds can be found in PubChem BioAssay (NCATS).

Inconclusive results are not listed. The source made the active and inactive calls. Calls come from the whole dose curve; as a rule, active = well fitted inhibition curve with a large enough effect; inconclusive = small, poorly fitted or top-dose-only effect; inactive = flat fitted curve, though single readings scatter.

Assay in all cases: qHTS profiling for inhibitors of Plasmodium falciparum proliferation (AID 504749); note: nearly all actives have a fitted effect of over 60% in size
Settings in all cases: P. falciparum in erythrocytes, SYBR Green DNA, 72 h; series mostly up to 28.7 µM

One assay relates to CP192. In short, it runs like this: (§1)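 Fluorescence of SYBR Green-bound parasite DNA, read at 485/535 nm, served as the growth measure. Infected erythrocytes were cultured with compound 72 h; artemisinin (0.29 uM) and DMSO wells defined the normalization range.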
The next assay concerns CP194. In short, it runs like this: as §1
For the next assay, the system named is CP201. The gist of the method: as §1
The subject of a further assay is CP203. The gist of the method:
as §1

The next assay concerns CP211. The gist of the method: as §1
Another assay has as its system CP215. In short, it runs like this:
as §1

The test system of a further assay is CP217. The gist of the method: as §1
For another assay, the system named is CP237. The gist of the method: as §1
The test system of a further assay is CP238. The gist of the method: as §1
The next assay concerns CP247. In short, it runs like this: as §1
The next assay deals with CP250. The gist of the method:
as §1

In another assay the test system is CP252. The gist of the method: as §1
For another assay, the system named is CP256. The gist of the method: as §1
The next assay deals with CP260. In short, it runs like this:
as §1

Another assay relates to CP262. The gist of the method: as §1
For another assay, the system named is CP265. In short, it runs like this: as §1
The subject of the next assay is CP266. In short, it runs like this: as §1
In the next assay the test system is CP268. The gist of the method: as §1
The subject of the next assay is CP269. The gist of the method: as §1
A further assay has as its system CP286. The gist of the method: as §1
Potency is the fitted concentration of half-maximal effect.

Consider `O=C(O)CCCCC(=O)O`, for which the Potency entry in the assay with CP192, with CP194, in the assay on CP201, in the assay on CP203, in the assay on CP211 and with CP215 was “inactive” in each case. Further, the Potency entry with CP217, in the assay with CP237, in the assay with CP238, in the assay with CP247, with CP250 and with CP252 was “inactive” each time. For the same compound, the Potency result with CP256, with CP260, in the assay with CP262, in the assay with CP265, with CP266 and with CP268 was “inactive” in each case. In addition, the Potency result in the assay on CP269 and in the assay on CP286 was “inactive” throughout.

Take `CCCCOc1ccc(OCCCN2CCOCC2)cc1`: the Potency entry with CP192, in the assay on CP194, in the assay with CP201, in the assay on CP203, in the assay with CP211 and in the assay with CP215 was “inactive” each time. In addition, the Potency entry in the assay with CP217, in the assay on CP237, in the assay on CP238, with CP247, with CP250 and in the assay with CP252 was “inactive” in each case. Further, the Potency entry in the assay on CP256, with CP260, in the assay with CP262, in the assay with CP265, in the assay on CP266 and with CP268 was “inactive” each time. Also, the Potency result in the assay with CP269 and with CP286 was “inactive” throughout.

Consider `CCCCCCCCCCCCCCCC[N+](C)(C)CC`, for which the Potency is 4.78 µM (active) in the assay with CP192; 6.01 µM (active) with CP194; 6.75 µM (active) in the assay on CP201; 10.7 µM (active) in the assay with CP203; 4.78 µM (active) in the assay on CP211; 9.53 µM (active) with CP215. For the same compound, the Potency with CP217 is 5.62 µM (active); in the assay on CP237, 4.47 µM (active); in the assay on CP238 it was 5.01 µM (active); in the assay with CP247 it was 4.47 µM (active); in the assay on CP250, 5.01 µM (active); with CP252, 5.01 µM (active). Further, the Potency in the assay with CP256 was 5.01 µM (active); in the assay with CP260 it was 2.82 µM (active); in the assay with CP262 it was 4.78 µM (active); with CP265, 5.01 µM (active); with CP266, 13.5 µM (active); in the assay on CP268, 6.75 µM (active). The Potency was 4.26 µM (active) with CP269 and 1.41 µM (active) in the assay with CP286.

With `CCOC(=O)OC(C)OC1=C(C(=O)Nc2ccccn2)N(C)S(=O)(=O)c2ccccc21` (stereo not given), the Potency result in the assay with CP192, in the assay on CP194, in the assay with CP201, with CP203, in the assay with CP211 and in the assay with CP215 was “inactive” each time. The Potency result in the assay on CP217, in the assay with CP237, in the assay on CP238, with CP247, in the assay with CP250 and with CP252 was “inactive” in each case. Further, the Potency result in the assay on CP256, in the assay on CP260, in the assay on CP262, in the assay with CP265, in the assay with CP266 and with CP268 was “inactive” each time. Also, the Potency result in the assay with CP269 and in the assay on CP286 was “inactive” each time.

As for `CN1C(CCl)Nc2cc(Cl)c(S(N)(=O)=O)cc2S1(=O)=O` (stereo not given), the Potency result in the assay on CP192, in the assay with CP194, in the assay on CP201, with CP203, with CP211 and in the assay on CP215 was “inactive” throughout. Further, the Potency result in the assay with CP217, in the assay on CP237, in the assay with CP238, in the assay on CP247, in the assay on CP250 and in the assay with CP252 was “inactive” each time. Moreover, the Potency entry in the assay with CP256, with CP260, in the assay on CP262, with CP265, in the assay with CP266 and in the assay on CP268 was “inactive” each time. Further, the Potency result in the assay with CP269 and in the assay on CP286 was “inactive” throughout.

For `COc1c2occc2c(OC)c2c(=O)cc(C)oc12`, the Potency result in the assay with CP192, in the assay on CP194, in the assay with CP201, in the assay on CP203, in the assay with CP211 and in the assay with CP215 was “inactive” throughout. The Potency entry in the assay on CP217, in the assay on CP237, in the assay with CP238, with CP247, in the assay with CP250 and in the assay on CP252 was “inactive” in each case. The Potency result with CP256, with CP260, in the assay on CP262, with CP265, with CP266 and in the assay on CP268 was “inactive” in each case. For the same compound, the Potency entry in the assay on CP269 and in the assay on CP286 was “inactive” each time.

For the compound `Cc1cc(O)c(C(C)C)cc1Cl`, the Potency entry with CP192, in the assay on CP194, in the assay on CP201, in the assay on CP203, in the assay on CP211 and in the assay with CP215 was “inactive” in each case. Further, the Potency result in the assay on CP217, in the assay with CP237, in the assay with CP238, with CP247, with CP250 and in the assay with CP252 was “inactive” each time. Further, the Potency entry in the assay on CP256, with CP260, with CP262, in the assay on CP265, in the assay on CP266 and in the assay on CP268 was “inactive” each time. In addition, the Potency result with CP269 and in the assay on CP286 was “inactive” throughout.

Take `CC(C)(Oc1ccc(Cl)cc1)C(=O)O`: the Potency entry with CP192, in the assay with CP194, with CP201, with CP203, in the assay with CP211 and in the assay with CP215 was “inactive” in each case. Moreover, the Potency result in the assay with CP217, with CP237, with CP238, in the assay with CP247, with CP250 and with CP252 was “inactive” each time. For the same compound, the Potency entry with CP256, with CP260, in the assay with CP262, with CP265, in the assay on CP266 and with CP268 was “inactive” each time. Besides, the Potency entry in the assay on CP269 and with CP286 was “inactive” each time.

As for `CCC(=O)c1c(O)cc(O)cc1O`, the Potency entry in the assay with CP192, in the assay on CP194, with CP201, with CP203, in the assay with CP211 and in the assay with CP215 was “inactive” in each case. In addition, the Potency entry with CP217, in the assay on CP237, in the assay with CP238, in the assay with CP247, in the assay with CP250 and in the assay with CP252 was “inactive” each time. For the same compound, the Potency result in the assay with CP256, in the assay on CP260, in the assay on CP262, in the assay with CP265, in the assay with CP266 and in the assay with CP268 was “inactive” throughout. The Potency result with CP269 and in the assay on CP286 was “inactive” each time.

For `CC(=O)N(O)CCCCCNC(=O)CCC(=O)N(O)CCCCCNC(=O)CCC(=O)N(O)CCCCCN`, the Potency result with CP192, with CP194, in the assay on CP201, with CP203, with CP211 and in the assay on CP215 was “inactive” throughout. Further, the Potency entry with CP217, in the assay with CP237, in the assay on CP238, in the assay with CP247, with CP250 and with CP252 was “inactive” in each case. Also, the Potency entry in the assay with CP256, in the assay with CP260, in the assay on CP262, in the assay on CP265, in the assay on CP266 and in the assay on CP268 was “inactive” in each case. Moreover, the Potency entry with CP269 and with CP286 was “inactive” in each case.

For `Nc1ccc(C(=O)O)cc1`, the Potency result in the assay with CP192, in the assay with CP194, with CP201, in the assay with CP203, with CP211 and in the assay on CP215 was “inactive” each time. Further, the Potency result in the assay on CP217, in the assay with CP237, with CP238, in the assay with CP247, in the assay on CP250 and in the assay on CP252 was “inactive” throughout. Moreover, the Potency result with CP256, with CP260, in the assay with CP262, in the assay on CP265, with CP266 and in the assay with CP268 was “inactive” each time. Moreover, the Potency entry in the assay on CP269 and with CP286 was “inactive” throughout.

With `CCCn1c(=O)[nH]c(=O)c2[nH]cnc21`, the Potency entry in the assay on CP192, with CP194, with CP201, with CP203, in the assay with CP211 and with CP215 was “inactive” each time. For the same compound, the Potency entry in the assay on CP217, in the assay with CP237, in the assay on CP238, in the assay with CP247, in the assay with CP250 and in the assay with CP252 was “inactive” each time. Besides, the Potency entry in the assay on CP256, in the assay on CP260, with CP262, in the assay on CP265, in the assay with CP266 and in the assay with CP268 was “inactive” in each case. The Potency entry with CP269 and in the assay with CP286 was “inactive” throughout.

With `CCC(C(=O)OCCN(CC)CC)c1ccccc1` (stereo not given), the Potency entry in the assay with CP192, in the assay on CP194, with CP201, with CP203, with CP211 and with CP215 was “inactive” in each case. Also, the Potency result in the assay with CP217, in the assay with CP237, with CP238, in the assay on CP247, with CP250 and with CP252 was “inactive” throughout. Moreover, the Potency result with CP256, in the assay on CP260, in the assay on CP262, in the assay on CP265, with CP266 and in the assay with CP268 was “inactive” in each case. In addition, the Potency entry in the assay with CP269 and in the assay with CP286 was “inactive” each time.
